# p53ts 32C kill = p53ts cell cytotoxicity, permissive temperature | H1299-p53A138V at 32C, ATP luminescence viability, 24 h | Potency, µM (series often up to 46.1 µM), for inactives: top-dose activity change, negative = cytotoxicity, most hits filed as cytotoxic | hit rate 0.93% among 130,000 | AID 924;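 further: potency means the concentration at half of the fitted maximal effect; 0% = DMSO and -100% = full killing by reference compound; nearly all actives have a fitted effect of over 55% in size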
#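 H1299-p53 A138V cells (temperature-sensitive p53) exposed 24 h to up to 46 uM compound at 32C, where p53 is wild-type in conformation. Viability read as ATP luminescence and normalised to DMSO and 100 uM tamoxifen. AC50 fitted with the Hill equation.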
# YjeE inh = YjeE (TsaE) inhibition, E. coli; P0AF67; hit rate 0.05% among 71,000; purified YjeE enzyme, qHTS inhibition assay; AID 605; Potency, µM
#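 Purified YjeE (10 uM) with BODIPY Texas Red-labeled ADP probe (2 uM); compounds pin-transferred, 15 min at room temperature. Binding inhibition read as decreased fluorescence polarization; ADP titration as control.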
# DNA Pol III inh = DNA polymerase III holoenzyme inhibition | reconstituted DNA polymerase III holoenzyme replication, biochemical | hit rate 0.25% among 71,000 | Potency, µM (titrated, usually from 57.1 µM), without a hit: at the highest dose activity change, negative = inhibition | AID 603; further: potency means the concentration at half of the fitted maximal effect; on the % scale 0 is the no-effect control and ±100 the full control effect
#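 Reconstituted *E. coli* holoenzyme (0.35 nM Pol III, 1 nM beta, 154 nM SSB, 2 nM primase) was preincubated with compound for 15 min at RT. Synthesis on 1.4 nM ssM13Gori ran 35 min, then was stopped with PicoGreen/EDTA and read as dsDNA fluorescence.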
# Tau filament bind = binds recombinant human tau filaments; P10636; recombinant tau filaments, thioflavin S fluorescence, 15 h; filaments grown with octadecylsulfate alongside compound; Potency, µM (top dose mostly 57.1 µM), for the others: top-dose activity change, negative = inhibition; hit rate 2% among 71,000;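 further: potency means the concentration at half of the fitted maximal effect; on the % scale 0 is the no-effect control and ±100 the full control effect; actives lower thioflavin S fluorescence by blocking filaments or displacing dye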
# Target sequence (P10636 whole entry, looked up): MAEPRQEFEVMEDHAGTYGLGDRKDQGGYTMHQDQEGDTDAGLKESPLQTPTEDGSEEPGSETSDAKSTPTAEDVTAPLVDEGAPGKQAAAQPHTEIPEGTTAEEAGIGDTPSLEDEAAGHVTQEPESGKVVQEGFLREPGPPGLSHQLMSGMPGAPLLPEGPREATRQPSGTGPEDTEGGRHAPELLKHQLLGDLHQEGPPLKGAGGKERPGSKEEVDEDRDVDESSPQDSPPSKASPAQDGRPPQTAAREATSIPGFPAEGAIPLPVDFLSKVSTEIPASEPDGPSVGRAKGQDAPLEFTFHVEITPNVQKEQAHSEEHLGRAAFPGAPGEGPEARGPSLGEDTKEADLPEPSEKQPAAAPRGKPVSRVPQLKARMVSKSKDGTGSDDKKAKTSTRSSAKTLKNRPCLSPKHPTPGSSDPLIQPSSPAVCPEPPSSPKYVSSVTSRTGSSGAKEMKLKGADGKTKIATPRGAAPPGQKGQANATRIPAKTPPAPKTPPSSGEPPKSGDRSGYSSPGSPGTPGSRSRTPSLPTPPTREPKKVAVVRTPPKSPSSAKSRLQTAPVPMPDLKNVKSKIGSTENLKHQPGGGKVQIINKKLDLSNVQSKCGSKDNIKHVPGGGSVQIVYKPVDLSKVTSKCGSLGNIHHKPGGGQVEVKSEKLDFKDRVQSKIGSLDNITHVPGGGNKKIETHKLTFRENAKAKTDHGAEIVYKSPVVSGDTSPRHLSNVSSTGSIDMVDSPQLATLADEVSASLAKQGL
#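 Recombinant tau protein (human, 1 uM final) plus 30 uM ODS in HEPES pH 7.4 with NaCl, DTT and thioflavine S. Compound present from the start; fluorescence at 510 nm after 15 h, 37 C.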
# p53ts 39C kill = p53ts cell cytotoxicity, nonpermissive temperature | H1299-p53A138V viability at 39C, ATP luminescence, 24 h | Potency, µM (series often up to 46.1 µM), without a hit: at the top dose activity change, negative = cell killing, hits mostly cytotoxic | hit rate 1.5% among 130,000 | AID 902; further: potency means the concentration at half of the fitted maximal effect; on the % scale 0 is the no-effect control and ±100 the full control effect; nearly all actives have a fitted effect of over 55% in size
# ERK AVP inh = vasopressin-driven ERK pathway inhibition; HEK293-V1b, vasopressin-stimulated pERK AlphaScreen; Potency, µM (top dose mostly 57.5 µM), for the others: at the highest dose activity, negative = inhibition, actives largely listed as inhibitors; hit rate 0.99% among 72,000; further: potency means the concentration at half of the fitted maximal effect; on the % scale 0 is the no-effect control and ±100 the full control effect; nearly all actives have a fitted effect of over 55% in size
#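 V1b-HEK293 cells; cpd 30 min 37C; 25 nM vasopressin 5 min; lyse 10 min; AlphaScreen beads 5 hr RT. Normalized to DMSO basal and 25 nM vasopressin; AC50 by Hill fit.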
# * hit, by the source's call; i = inactive; ? = inconclusive; . = no result given; ! = repeats disagree; [ ] = dose if it differs, or a comment. Shown are actives, neighbours in structure and some others; about 3.2% of the full set was active somewhere. The call rests on the fitted dose curve; in most records, active means well fitted curve in the direction sought with a large enough effect; inconclusive means small, poorly fitted or top-dose-only effect, or another doubt; inactive means no such curve, though single readings can be large; an effect the other way counts as inactive or inconclusive.
SMILES,p53ts 32C kill,YjeE inh,DNA Pol III inh,Tau filament bind,p53ts 39C kill,ERK AVP inh
CCc1ccc(NC(=O)Nc2ccccc2OCc2cc(=O)n3ccccc3n2)cc1,?,.,.,.,3.16µM*,.
CCOC(=O)C1CCN(C(=O)Nc2ccc3c(c2)nc(C)n3C)CC1,5.9%,i,-6.7%,1.9%,7.0%,-3.8%
Cc1ccc(-c2nc3cc(N)ccc3o2)cc1,3.98µM*,i,-3.2%,-27.2%,3.98µM*,-17.9%
Nc1ccccc1C(=O)C[C@@H](N)C(=O)O,.,i,2.7%,39.8µM*,.,.
COc1ccc(C2CC(=O)c3cnc(NC(=O)c4ccccc4OC)nc3C2)c(OC)c1 (stereo not given),5.0%,i,-5.3%,69.7%,13.3%,10µM*
Cc1cc(-c2ccc(S(=O)(=O)Nc3ccc(Cl)cc3C)cc2)on1,0.3%,.,.,.,?,.
CCOC(=O)c1ccccc1NC(=O)CCc1c(C)nc2ncnn2c1C,2.8%,.,.,.,-0.7%,.
CSc1n[nH]c(NCc2ccc(C)cc2)n1,11.2µM*,.,.,.,14.1µM*,.
Cc1ccccc1-n1c(SC/C(O)=C(\C#N)c2nc3ccccc3[nH]2)nnc1-c1ccncc1,12.9%,i,-4.1%,11.8%,-8.8%,-13.1%
CCCSc1nnc2nc3c(nn12)c1ccccc1n3C,-0.3%,i,-9.3%,15.8µM*,16.7%,.
Cc1c(Cl)cccc1NC(=O)CCn1c(=O)c2cccn2c2ccccc21,-6.5%,.,.,.,-26.3%,.
O=c1cc(-c2ccccc2)[nH]c2nc3ccccc3n12,2µM*,i,-4.4%,110.3%,2µM*,1.9%
Cc1nc2cc(NC(=O)Nc3ccc(N4CCOCC4)cc3)ccc2n1C,8.0%,i,-4.8%,25.1µM*,21.1%,-16.7%
Oc1cccc(O)c1O,2.6%[1.84 µM],i,7.94µM*,-3.8%,0.8%,3.1%
Cc1ccc(/C=c2\sc3nc(-c4ccco4)nn3c2=O)o1,-19.4%,i,3.98µM*,-14.6%,2.6%,11.9%
CCCn1c(=N)c(C(=O)NCc2cccnc2)cc2c(=O)n3cccc(C)c3nc21,4.3%,.,.,.,12.2%,.
CCN1C(=O)[C@H]2[C@H]3[C@H](O)[C@H](O)C/C(=N/NC(=O)OCc4ccc(OC)cc4)[C@@H]3CC[C@@H]2C1=O,5.3%[9.22 µM],.,.,.,5.3%[9.22 µM],5.9%[11.5 µM]
CCOc1ccc(CCNCc2c(C(=O)O)c(C)n(Cc3ccccc3F)c2C)cc1,-11.3%,.,.,.,-3.4%,.
CCCn1c(/C=C/c2ccccc2)nc2ccccc21,12.6µM*,.,.,.,10µM*,.
Cc1c(C(=O)N2CCc3ccccc3C2)sc2nc(-c3ccccc3)cn12,-2.2%,i,0.8%,27.9%,-12.0%,2.3%
CC(C)c1ccc2oc(-c3ccc(N)cc3)nc2c1,6.31µM*,i,-6.0%[11.4 µM],?,6.31µM*,-26.9%
O=[N+]([O-])c1cc(Cl)cc2c1nc(NCCO)c1ccccc12,6.7%[9.22 µM],i,6.9%[11.4 µM],3.98µM*,-12.1%[9.22 µM],-6.1%[11.5 µM]
Fc1ccc(Nc2ccnc(-c3ccc4c(c3)OCO4)n2)cc1,-6.2%,i,-6.2%,33.0%,-27.1%,?
COC(=O)/C=c1/sc2n(c1=O)CCN=2,3.7%,i,-2.1%,-2.6%,1.2%,2.0%
Cc1cc(C)cc(NC(=O)CN2C(=O)CCc3cc(S(=O)(=O)N4CCCCC4)ccc32)c1,6.7%,.,.,.,-10.0%,.
SMILES,p53ts 32C kill,YjeE inh,DNA Pol III inh,Tau filament bind,p53ts 39C kill,ERK AVP inh
Oc1ccc(Nc2nc(-c3ccc(Cl)cc3)nc3ccccc23)cc1,?,.,.,.,15.8µM*,.
CCOc1ccccc1C(=O)NCc1ccc2c(c1)CCN2C(=O)c1ccccc1,19.7%,.,.,.,-8.1%,.
O=C(CN1CC(c2ccccc2)CC1=O)Nc1ccc2c(c1)OCO2 (stereo not given),7.4%,i,-3.4%,25.1µM*,-2.7%,-13.1%
CCc1ccc(NC(=O)CSc2nnc3[nH]c(=O)cc(-c4ccccc4)n23)cc1,2.3%,.,.,.,6.31µM*,.
CNC1=C(Cl)C(=O)c2ccncc2C1=O,1.58µM*,i,-14.5%,?,3.98µM*,-7.1%
COc1ccc(-c2ccc3c(N)c(C(=O)Nc4ccc(C)cc4C)sc3n2)cc1OC,-1.4%,.,.,.,-25.6%,.
CC(C)CCNC(=O)CSc1c2c(nc3ccc(Cl)cc13)CCCC2,5.0%,.,.,.,?,.
C=C(C)C(=O)OCCCCCC,2.6%[1.84 µM],i,6.3%,-2.4%,-10.5%,1.2%
Cn1cc(-c2cc3n(n2)CCC(=O)N3CCCC(=O)NCc2ccc(Cl)cc2)c2ccccc21,?,.,.,.,12.6µM*,.
CC1(C)OCC(CSC2=C(SCC3COC(C)(C)O3)C(=O)c3ncccc3C2=O)O1 (stereo not given),?,?,-7.9%,15.8µM*,?,15.8µM*
CS(=O)(=O)N1CCC2(CCCN(C(=O)Nc3ccccc3)C2)CC1,-15.4%,i,-3.6%,-1.8%,-2.3%,-0.1%
CC(C)c1ccc2oc(-c3ccc(NC(=O)c4cc5ccccc5o4)cc3)nc2c1,-28.2%,.,.,.,-27.3%,.
COc1ccccc1OCCCCn1c(C2CC(=O)N(c3ccccc3Cl)C2)nc2ccccc21 (stereo not given),?,.,.,.,20µM*,.
O=C(Nc1ccc(F)cc1)c1cccc(N2CCCS2(=O)=O)c1,-4.9%,.,.,.,?,.
COc1ccc(CNC(=O)CSc2c3c(nc4ccc(Cl)cc24)CCCC3)cc1,-4.0%,.,.,.,19.6%,.
Cc1ccccc1-c1nnn(CC(=O)Nc2sc3c(c2C#N)CCC(C(C)(C)C)C3)n1 (stereo not given),4.3%,.,.,.,18.5%,.
O=C(Cn1c(=O)n(Cc2ccccc2)c(=O)c2sc3ccccc3c21)Nc1ccc(F)cc1,?,.,.,.,10µM*,.
CCn1nc(-c2ccccc2)c(-c2ccccc2)c(C(=O)Nc2ccc(NC(C)=O)cc2)c1=O,7.3%,.,.,.,-22.2%,.
Cc1cccc(C)c1NC(=O)c1cc2sccc2n1Cc1ccc(F)cc1,-17.2%,.,.,.,12.6µM*,.
CCCCC(=O)Nc1ccc2c(c1)nc1n2CCSC1,?,i,-1.5%,-18.8%,?,-18.7%
O=C1c2ccncc2C(=O)N1CO,-1.9%,i,9.6%,-6.8%,9.4%,-4.7%
O=C(Nc1cnc(N2CCC(N3CCCCC3)CC2)c(C(=O)O)c1)c1ccc(Br)cc1,7.4%,.,.,.,2.3%,.

# Source: PubChem (National Center for Advancing Translational Sciences (NCATS))
